Measurements published in the supplement of paper PMC11001985.
Values without a mark were called inactive.

compound: C#CCNC(=O)CCSSCCC(=O)NCCc1ccc(C=O)c(C=O)c1; assay: lysine labeling ratio R10:1 (500 µM / 50 µM probe), SILAC-ABPP in living cells; higher = lower intrinsic lysine reactivity toward the probe, active = 2 or less; details: HeLa; probe concentrations 500 vs 50 µM
Method in brief: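 An alkyne-tagged lysine probe with a disulfide linker labelled living HeLa cells in PBS at room temperature at either 50 µM or 500 µM, using SILAC light and heavy cells in forward and reverse label swaps. Lysates were mixed, clicked to biotin-azide, trypsin-digested, enriched on neutravidin, DTT-released, alkylated and measured by LC-MS/MS on a TIMS-TOF Pro. Each lysine's R is the filtered median high-probe/low-probe MS1 peptide ratio, combined as the median over forward and reverse replicates, with 20 as the upper limit.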

UniProt O00468, sequence (O00468 whole entry): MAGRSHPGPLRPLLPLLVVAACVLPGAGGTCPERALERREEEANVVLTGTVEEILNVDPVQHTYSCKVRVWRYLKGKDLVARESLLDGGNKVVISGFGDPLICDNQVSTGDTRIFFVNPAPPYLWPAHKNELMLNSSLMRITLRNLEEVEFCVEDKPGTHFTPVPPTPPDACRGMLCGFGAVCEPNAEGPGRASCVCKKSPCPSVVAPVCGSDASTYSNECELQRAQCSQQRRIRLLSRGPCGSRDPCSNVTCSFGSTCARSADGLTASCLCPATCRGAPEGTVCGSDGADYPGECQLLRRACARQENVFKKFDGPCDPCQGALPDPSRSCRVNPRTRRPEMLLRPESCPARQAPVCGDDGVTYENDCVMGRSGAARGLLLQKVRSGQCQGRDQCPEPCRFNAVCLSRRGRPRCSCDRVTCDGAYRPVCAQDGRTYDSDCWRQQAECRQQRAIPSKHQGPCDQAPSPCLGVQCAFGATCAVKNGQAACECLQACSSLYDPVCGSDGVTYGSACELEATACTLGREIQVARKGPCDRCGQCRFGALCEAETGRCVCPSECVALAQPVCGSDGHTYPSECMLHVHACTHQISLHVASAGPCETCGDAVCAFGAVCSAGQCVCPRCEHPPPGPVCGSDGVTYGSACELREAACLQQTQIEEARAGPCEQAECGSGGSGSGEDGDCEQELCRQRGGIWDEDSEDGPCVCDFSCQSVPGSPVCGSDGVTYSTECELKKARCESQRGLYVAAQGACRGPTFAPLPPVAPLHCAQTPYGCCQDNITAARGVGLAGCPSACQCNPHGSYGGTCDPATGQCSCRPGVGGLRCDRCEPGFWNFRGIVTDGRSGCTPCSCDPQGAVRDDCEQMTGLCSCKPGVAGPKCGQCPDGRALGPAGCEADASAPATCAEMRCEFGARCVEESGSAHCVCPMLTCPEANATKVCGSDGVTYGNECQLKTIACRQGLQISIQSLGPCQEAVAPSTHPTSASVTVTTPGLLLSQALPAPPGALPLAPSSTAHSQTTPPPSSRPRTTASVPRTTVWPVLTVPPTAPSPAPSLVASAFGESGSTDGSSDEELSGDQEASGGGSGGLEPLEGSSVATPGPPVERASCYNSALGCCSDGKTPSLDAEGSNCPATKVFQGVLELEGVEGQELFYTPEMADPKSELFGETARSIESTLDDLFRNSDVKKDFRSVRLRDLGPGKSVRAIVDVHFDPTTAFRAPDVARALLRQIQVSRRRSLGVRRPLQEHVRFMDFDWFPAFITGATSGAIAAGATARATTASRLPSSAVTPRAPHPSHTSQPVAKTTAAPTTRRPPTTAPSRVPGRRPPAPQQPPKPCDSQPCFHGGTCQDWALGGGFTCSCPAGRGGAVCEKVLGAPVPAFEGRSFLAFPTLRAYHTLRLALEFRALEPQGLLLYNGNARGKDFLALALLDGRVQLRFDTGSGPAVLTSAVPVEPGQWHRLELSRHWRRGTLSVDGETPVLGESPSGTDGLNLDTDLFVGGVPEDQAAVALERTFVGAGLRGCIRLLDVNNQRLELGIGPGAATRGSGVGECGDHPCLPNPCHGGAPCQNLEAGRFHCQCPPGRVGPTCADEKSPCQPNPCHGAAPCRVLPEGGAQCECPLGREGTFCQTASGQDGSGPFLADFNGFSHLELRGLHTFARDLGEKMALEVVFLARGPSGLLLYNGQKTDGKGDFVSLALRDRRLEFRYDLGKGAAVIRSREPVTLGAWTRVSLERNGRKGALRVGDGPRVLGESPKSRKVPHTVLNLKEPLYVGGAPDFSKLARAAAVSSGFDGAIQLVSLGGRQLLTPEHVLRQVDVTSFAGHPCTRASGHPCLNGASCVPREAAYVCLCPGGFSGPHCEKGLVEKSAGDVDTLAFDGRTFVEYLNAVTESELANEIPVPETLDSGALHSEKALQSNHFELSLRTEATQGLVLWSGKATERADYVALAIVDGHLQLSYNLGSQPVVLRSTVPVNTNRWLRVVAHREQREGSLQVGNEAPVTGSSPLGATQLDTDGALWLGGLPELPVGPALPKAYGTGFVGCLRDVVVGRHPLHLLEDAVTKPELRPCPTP
UniProt Q9Y2W1, sequence (Q9Y2W1 whole entry): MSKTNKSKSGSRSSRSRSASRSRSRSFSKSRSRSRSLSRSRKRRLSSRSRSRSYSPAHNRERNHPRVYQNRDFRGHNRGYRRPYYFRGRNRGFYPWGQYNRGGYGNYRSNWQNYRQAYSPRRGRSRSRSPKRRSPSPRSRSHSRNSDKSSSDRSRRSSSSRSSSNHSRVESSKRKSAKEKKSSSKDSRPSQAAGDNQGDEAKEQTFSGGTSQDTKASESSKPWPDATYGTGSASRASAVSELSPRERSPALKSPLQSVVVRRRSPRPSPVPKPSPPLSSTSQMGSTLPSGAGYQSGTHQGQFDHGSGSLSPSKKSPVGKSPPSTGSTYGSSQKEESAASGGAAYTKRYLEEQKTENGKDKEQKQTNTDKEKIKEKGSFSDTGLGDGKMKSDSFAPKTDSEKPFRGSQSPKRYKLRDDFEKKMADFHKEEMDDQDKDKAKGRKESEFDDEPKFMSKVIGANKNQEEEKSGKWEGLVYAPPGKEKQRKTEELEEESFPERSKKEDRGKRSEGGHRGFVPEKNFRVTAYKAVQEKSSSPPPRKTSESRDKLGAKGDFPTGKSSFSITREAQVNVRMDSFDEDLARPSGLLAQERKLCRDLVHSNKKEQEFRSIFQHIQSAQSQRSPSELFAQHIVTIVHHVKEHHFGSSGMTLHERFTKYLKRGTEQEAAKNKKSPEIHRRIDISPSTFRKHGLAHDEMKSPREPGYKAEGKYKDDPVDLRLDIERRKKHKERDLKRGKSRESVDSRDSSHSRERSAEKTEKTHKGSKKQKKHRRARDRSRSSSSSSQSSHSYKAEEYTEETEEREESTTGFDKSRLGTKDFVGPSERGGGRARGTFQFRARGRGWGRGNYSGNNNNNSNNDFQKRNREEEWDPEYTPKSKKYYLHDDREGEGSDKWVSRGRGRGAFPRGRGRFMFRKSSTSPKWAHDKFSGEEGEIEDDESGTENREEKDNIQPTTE
UniProt Q15366, sequence (Q15366 whole entry): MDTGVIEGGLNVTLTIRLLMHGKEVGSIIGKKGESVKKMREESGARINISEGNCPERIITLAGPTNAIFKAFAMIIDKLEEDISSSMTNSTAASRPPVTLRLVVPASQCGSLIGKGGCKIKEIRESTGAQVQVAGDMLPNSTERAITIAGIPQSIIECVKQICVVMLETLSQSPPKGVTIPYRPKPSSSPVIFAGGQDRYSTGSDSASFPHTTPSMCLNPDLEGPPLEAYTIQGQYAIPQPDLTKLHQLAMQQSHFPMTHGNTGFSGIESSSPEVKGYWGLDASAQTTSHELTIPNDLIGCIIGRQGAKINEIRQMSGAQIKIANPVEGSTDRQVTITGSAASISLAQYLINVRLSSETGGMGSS
UniProt P21589, sequence (P21589 whole entry): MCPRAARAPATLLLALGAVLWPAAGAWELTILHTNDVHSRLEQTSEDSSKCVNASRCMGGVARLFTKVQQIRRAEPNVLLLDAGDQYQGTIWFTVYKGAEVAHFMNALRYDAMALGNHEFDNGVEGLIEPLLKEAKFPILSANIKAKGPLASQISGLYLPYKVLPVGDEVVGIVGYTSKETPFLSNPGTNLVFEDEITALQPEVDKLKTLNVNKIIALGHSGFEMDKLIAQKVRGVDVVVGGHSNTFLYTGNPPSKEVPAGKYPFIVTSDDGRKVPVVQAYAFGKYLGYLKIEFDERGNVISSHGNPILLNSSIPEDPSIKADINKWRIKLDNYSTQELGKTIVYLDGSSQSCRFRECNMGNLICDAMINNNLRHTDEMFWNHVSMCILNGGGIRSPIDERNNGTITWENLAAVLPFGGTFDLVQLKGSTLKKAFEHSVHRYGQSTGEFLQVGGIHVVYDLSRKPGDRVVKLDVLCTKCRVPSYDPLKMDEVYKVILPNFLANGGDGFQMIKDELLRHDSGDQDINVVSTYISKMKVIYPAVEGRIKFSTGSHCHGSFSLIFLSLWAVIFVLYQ
UniProt O43854, sequence (O43854 whole entry): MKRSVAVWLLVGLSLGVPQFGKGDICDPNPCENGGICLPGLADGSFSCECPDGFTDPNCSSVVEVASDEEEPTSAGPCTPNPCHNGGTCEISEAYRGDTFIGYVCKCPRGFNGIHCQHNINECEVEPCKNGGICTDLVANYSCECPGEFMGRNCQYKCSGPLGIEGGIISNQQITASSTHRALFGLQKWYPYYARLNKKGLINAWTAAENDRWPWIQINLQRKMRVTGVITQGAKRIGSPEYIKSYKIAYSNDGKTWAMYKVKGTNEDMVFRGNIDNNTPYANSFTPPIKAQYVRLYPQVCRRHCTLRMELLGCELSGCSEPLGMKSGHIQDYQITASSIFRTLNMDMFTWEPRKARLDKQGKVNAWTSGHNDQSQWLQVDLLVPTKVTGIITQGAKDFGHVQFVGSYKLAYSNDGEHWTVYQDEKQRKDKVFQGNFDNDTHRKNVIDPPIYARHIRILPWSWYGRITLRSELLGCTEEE
UniProt P00387, sequence (P00387 whole entry): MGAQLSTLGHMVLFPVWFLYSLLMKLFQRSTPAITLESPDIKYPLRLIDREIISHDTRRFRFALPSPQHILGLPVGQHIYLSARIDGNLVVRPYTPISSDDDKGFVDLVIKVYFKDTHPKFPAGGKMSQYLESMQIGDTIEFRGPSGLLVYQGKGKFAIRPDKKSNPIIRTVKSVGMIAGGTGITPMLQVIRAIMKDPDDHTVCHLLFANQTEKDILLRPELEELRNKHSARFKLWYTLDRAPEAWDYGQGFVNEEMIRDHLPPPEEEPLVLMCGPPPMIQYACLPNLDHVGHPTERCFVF
UniProt O95292, sequence (O95292 whole entry): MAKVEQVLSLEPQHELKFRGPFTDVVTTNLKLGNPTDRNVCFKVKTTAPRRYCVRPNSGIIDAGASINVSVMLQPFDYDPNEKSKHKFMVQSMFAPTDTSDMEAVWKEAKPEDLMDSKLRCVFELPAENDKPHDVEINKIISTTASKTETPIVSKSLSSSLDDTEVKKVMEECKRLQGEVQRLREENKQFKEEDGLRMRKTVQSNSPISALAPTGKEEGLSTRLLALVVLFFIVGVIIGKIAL

Target | lysine labeling ratio R10:1
ITGAV (lysine site: K233) (UniProt P06756) | 2.51
NUCB2 (lysine site: K184) (UniProt P80303) | 2.65
RPSA (lysine site: K52) (UniProt P08865) | 1.63 (active)
PCBP2 (lysine site: K309) (UniProt Q15366) | 3.28
CALD1 (lysine site: K577) (UniProt Q05682) | 1.1 (active)
DSG2 (lysine site: K67) (UniProt Q14126) | 3.97
UniProt Q9UHN6 (lysine site: K1278) | 1.31 (active)
CSPG4 (lysine site: K1711) (UniProt Q6UVK1) | 0.655 (active)
UniProt P21589 (lysine site: K232) | 1.92 (active)
ADAM15 (lysine site: K660) (UniProt Q13444) | 4.34
CD46 (lysine site: K227) (UniProt P15529) | 6.48
FAT4 (lysine site: K1675) (UniProt Q6V0I7) | 1.93 (active)
UniProt P62269 (lysine site: K137) | 3.21
CYB5R3 (lysine site: K42) (UniProt P00387) | 3.81
THRAP3 (lysine site: K711) (UniProt Q9Y2W1) | 1.73 (active)
PIEZO1 (lysine site: K2372) (UniProt Q92508) | 1.09 (active)
EIF3I (lysine site: K2) (UniProt Q13347) | 2.67
EDIL3 (lysine site: K263) (UniProt O43854) | 2.69
RPL34 (lysine site: K85) (UniProt P49207) | 1.67 (active)
SLC39A6 (lysine site: K156) (UniProt Q13433) | 3.23
UniProt P26639 (lysine site: K694) | 1.36 (active)
AGRN (lysine site: K1368) (UniProt O00468) | 1.88 (active)
VAPB (lysine site: K174) (UniProt O95292) | 1.61 (active)
